# Data published in ChEMBL document CHEMBL3988442, “University of Dundee, Small-Polar-MMV Screening Library” (2021).
# The campaign covered roughly 48,000 compounds. About 13,000 (27%) showed an effect of 50% or more. Some of the results follow.
# Test system: Wolbachia pipientis
# Test: Anti-Wolbachia Cell-Based Screen
# Type: functional
# Set-up: scale not given: in the data most compounds retested in dose-response had high values
# Details: 5 µM
row,Compound,Percent Effect
1,CCC(C)Nc1ccc(-c2nc(-c3cccc(OC)c3OC)no2)cn1 (centres undefined),24.9%
2,CSc1nc(N)cc(N2C[C@@H]3CC[C@H](C2)N(Cc2cscn2)C3=O)n1,0.1745%
3,O=C(CCN1CCCC1c1ccccn1)N1CCc2ccccc2C1 (centres undefined),1%
4,Cc1cnc(NCC(C)(C)N2CCN(C)CC2)nc1,-0.3057%
5,CCC(Nc1cccc(Oc2ccc(C#N)cc2)c1)C(N)=O (centres undefined),17.41%
6,Cc1cccc(-c2noc([C@@H]3C[C@@H](O)CN3CC3CCCCC3)n2)c1,5.786%
7,Cc1nccn1CCC1CCCCN1Cc1ccc(N(C)C)nc1 (centres undefined),13.8%
8,NC(=O)N1Cc2nccn2CC(Cn2ncccc2=O)C1 (centres undefined),106.3%
9,COCCN(C)C[C@@H]1CN(C(=O)c2ccc(=O)n(C)c2)C[C@@H]1CO,59.39%
10,COc1nc2ccn(CCNc3cc(C)ccn3)c(=O)c2cc1C#N,-7.591%
11,COCCN1CCOCC2(CCN(c3cnccn3)CC2)C1.O=C(O)C(F)(F)F,-15.76%
12,CC(=O)N1CCC(C(=O)NCc2cc[nH]n2)(c2ccccc2)CC1,107.6%
13,C[C@H](c1ccc(Cl)cc1)n1c(C2CC2)n[nH]c1=O,-27.24%
14,O=c1[nH]cc(N2CCOCC2)c(=O)[nH]1,76.31%
15,Cc1ncncc1C(=O)Nc1cnn(CC(=O)NC2CCCC2)c1,0.1635%
16,Cc1nc2c(c(=O)n1C)CCN(Cc1cc3cc[nH]c3cn1)CC2,-4.621%
17,Cc1nc(N(C)C)nc2c1COCC21CCN(C(=O)C2CC2)C1 (centres undefined),112%
18,CNc1ncc(CN(C)C(=O)c2ccccc2C2CCNC2)cn1 (centres undefined),-12.29%
19,CN1CCOC(C)(C(=O)Nc2nc(C(C)(C)C)cs2)C1 (centres undefined),82.99%
20,CC(C)N1CC[C@H]2[C@H](C[C@@H](Cn3cccn3)N2c2nccs2)C1.O=C(O)C(F)(F)F.O=C(O)C(F)(F)F.O=C(O)C(F)(F)F,108.8%
21,O=C(NCCCNC(=O)C1CCC1)NCCn1cccc1,-4.539%
22,COc1ccc(C#N)cc1CSCCN1CCOCC1,-1.196%

row,Compound,Percent Effect
1,N#Cc1ccc(CC(=O)N2CCCC(n3cccn3)C2)cc1 (centres undefined),3.73%
2,Cn1cnc2c1CCN(CC(O)c1ccc(S(C)(=O)=O)cc1)C2 (centres undefined),1.592%
3,CN(C(=O)CSc1ccccn1)C1CCCN(CCc2ccccc2)C1 (centres undefined),-2.321%
4,COCCn1/c(=N\C(=O)CN(C)S(C)(=O)=O)sc2cccc(F)c21,0%
5,Cc1noc(C)c1CN1CCc2ncnc(-c3ccncc3)c2CC1.O=C(O)C(F)(F)F.O=C(O)C(F)(F)F,90.01%
6,Cn1nc(C(=O)NC2CC2)cc1NC(=O)C1CC1,-11.77%
7,CNC(=O)CCNC(=O)c1cccc(Cn2nc(C)cc2C)c1,-10.69%
8,Cc1ccc2cnn(CCC(=O)Nc3c(C)nn(C)c3C)c2c1,-9.349%
9,CC(C)CCOCCNC(=O)Nc1cc(C(F)(F)F)c[nH]c1=O,-4.49%
10,CCC1CCCCCN1C(=O)c1coc(S(=O)(=O)N(C)C)c1 (centres undefined),15.41%
11,CCn1cnnc1CNC(=O)N1CCN(c2nccs2)CC1,84.21%
12,Cc1ccnc2c1NC(=O)CN2C(=O)CCC(F)(F)F,-8.698%
13,CCc1ccc(C2c3nc[nH]c3CCN2Cc2nccn2CC)nc1 (centres undefined),105%
14,CN(C)Cc1cc(CC2(NCc3ccc(C#N)cc3)COC2)no1,1.695%
15,Cc1cnn(CC2CN(Cc3nc(C4CC4)no3)CCO2)c1 (centres undefined),115.6%
16,COc1ccc(OC2CCN(C(=O)C3CCCN(C)C3)CC2)cc1 (centres undefined),0.8407%
17,Cc1nc(CNCc2ccc(OC34CCCN(CC3)C4)cc2)n[nH]1 (centres undefined),103.3%
18,CN1C(=O)CC2(CCN(Cc3cnn(C)c3)CC2)c2ccccc21,0.9694%
19,Cc1cccc(C2CCCN(C(=O)CN3CCCC3=O)C2)c1 (centres undefined),-1.59%
20,CS(=O)(=O)CCCN1CCSCC1c1ccc(Cl)cc1 (centres undefined),-3.255%
21,N#Cc1ccc(S(=O)(=O)N2CC(CC(=O)O)c3ccccc32)cc1 (centres undefined),-12.53%
22,Cc1nn(CC(C)C)c(N(C)C)c1CNCc1cccc2c1OCO2,0.06204%

row,Compound,Percent Effect
1,CCc1csc(C2CCCN(C(=O)c3cc(C4CC4)[nH]n3)C2)n1 (centres undefined),98.97%
2,CSCc1nc(CNC(=O)c2cnn(C(C)C)c2)cs1,-8.764%
3,Cc1cc2nc(C(C)C)cc(NCC(c3ccccn3)N(C)C)n2n1 (centres undefined),15.65%
4,O=C(NCC1CC1)C1CN(C(=O)c2cccc(Cl)c2)CC12CCOCC2 (centres undefined),-0.2514%
5,Cc1cccc(CC(=O)N2CCN(c3nccn3C)CC2)c1.Cl,119.3%
6,CN1CCC(NC(=O)Nc2ccc(Cl)c(F)c2)C1=O (centres undefined),7.915%
7,COc1ccc2c(c1)CCCN2C(=O)CNCC1CN(C)CCO1 (centres undefined),15.31%
8,CCc1ccc(C(=O)N2CCC(O)(CN3CCOCC3)C(C)(C)C2)[nH]1 (centres undefined),-6.859%
9,Cc1ccc(S(=O)(=O)NCC(C)C#N)cc1Br (centres undefined),-32.7%
10,O=C(NCCN1CCOCC1)NCc1ccccc1-n1cccn1,1.937%
11,N#Cc1ccc(CN2C[C@@H]3OCC(=O)N[C@@H]3C2)cc1,-14.55%
12,O=C(CN1CCCC1Cn1cncn1)NCCOc1ccc(F)cc1 (centres undefined),135.9%
13,COc1ccccc1OCC(=O)Nc1ncccc1C,-10%
14,Cc1cnn(CC2CCCCN2C(=O)c2cccc3c2OCO3)c1 (centres undefined),-2.775%
15,COCCCNC(=O)C(C)(C)N(C)C1CCCC1,11.81%
16,COCCNC(=O)c1cc(S(=O)(=O)N2CCCCC2)cs1,0.5112%
17,CC(c1nc(C(C)(C)C)no1)N1CCN(C(=O)CN2CCOCC2)CC1 (centres undefined),87.21%
18,Cc1nc(CN(C)C2CCN(CC3CCC3)C2)no1 (centres undefined),98.61%
19,O=C(c1nnn(-c2ccccc2Cl)c1-c1ccccn1)N1CCSCC1,5.989%
20,CC(C(=O)NCc1ccnc(OC2CCCC2)c1)n1cncn1 (centres undefined),10.69%
